# The list is not random: actives were taken first. Their share in the collection is about 8.1%.
# KB-3-1 cytotox – kills parental KB-3-1 adenocarcinoma cells | KB-3-1 viability, CellTiter-Glo ATP luminescence, 72 h | Potency, µM (highest dose often 46.1 µM), actives largely listed as cytotoxic | hit rate 1.4% among 400,000; further: on the % scale 0 is the no-effect control and ±100 the full control effect; nearly all actives have a fitted effect of over 60% in size
#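 Screening of KB-3-1 cells (DMEM, 10% FBS, phenol-red free) ran from lowest to highest compound concentration; after 72 h at 37 °C viability was read luminescently and curves fitted.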
# SW480 rerep – DNA re-replication induction in SW480 cells. hit rate 1.8% among 340,000. SW480 DNA re-replication, Hoechst DNA content imaging, 48 h. Potency, µM (highest dose often 46.1 µM), for inactives: at the highest dose re-replication activation, usual class: activators. AID 624297; further: % of control where 0% means no effect; nearly all actives have a fitted effect of over 55% in size
#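 Image-based read-out: total Hoechst fluorescence of nuclei (405 nm excitation, 500-530 nm emission), with hits raising the fraction of high-intensity nuclei. SW480 colon cells incubated 48 hr with compounds at 37 C.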
# ELG1 DNA repair – blocks ELG1-dependent DNA repair in HEK293T cells | HEK293T ELG1-luciferase reporter, luminescence, 16 h; DNA damage induced by 5-fluorouridine | Potency, µM (doses to about 46.1 µM), without a hit: at the top dose activity change, negative = inhibition, actives largely listed as inhibitors | hit rate 2.3% among 330,000; further: on the % scale 0 is the no-effect control and ±100 the full control effect; nearly all actives have a fitted effect of over 55% in size
#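 5-Fluorouridine DNA damage + compound/DMSO, 2,000 cells/well, 16 h, 37 °C/5% CO2. ONE-Glo, 30 min RT, luminescence. Readout = decrease in reporter signal.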
# MCF10A rerep – DNA re-replication induction in MCF 10a cells | MCF 10A DNA re-replication, Hoechst nuclear intensity, 48 h | Potency, µM (titrated, usually from 46.1 µM), inactives show at the top dose activity, positive = re-replication, most hits filed as activators | hit rate 2.9% among 350,000 | AID 624296; further: % of control where 0% means no effect; nearly all actives have a fitted effect of over 50% in size
# KB-V1 MDR tox – kills drug-selected multidrug resistant KB-V1 cells | Potency, µM (series often up to 46.1 µM), actives largely listed as cytotoxic | KB-V1 MDR cells viability, CellTiter-Glo, 72 h | hit rate 3.4% among 400,000 | AID 1347076; further: on the % scale 0 is the no-effect control and ±100 the full control effect; nearly all actives have a fitted effect of over 60% in size
#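 Cells of the MDR subline KB-V1 are plated, dosed with compound at multiple concentrations, and incubated 72 h at 37 degrees C; CellTiter-Glo is then added and luminescence read after 10 min.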
# * marks the source's active call; other numbers are inactive results; i = inactive; ? = inconclusive; / = no result given; ! = a repeat was not active; [ ] = remark or other dose. The call rests on the fitted dose curve; in most records, active means well fitted curve in the direction sought with a large enough effect; inconclusive means small, poorly fitted or top-dose-only effect, or another doubt; inactive means no such curve, though single readings can be large; an effect the other way counts as inactive or inconclusive. Potency means the concentration at half of the fitted maximal effect.
SMILES,KB-3-1 cytotox,SW480 rerep,ELG1 DNA repair,MCF10A rerep,KB-V1 MDR tox
O=C(Cn1c(=O)n(Cc2ccc(F)cc2)c(=O)c2sc3ccccc3c21)NCc1ccccc1,i,/,/,/,i
Cc1ccc(-c2nc(C(Cl)Cl)c3ccccc3n2)cc1,20.6µM*,?,23.1µM*,?,20.6µM*
Cc1ccc(-n2ncc(C(=O)N3CCC(c4ccccc4)C3)c2C2CCN(C(=O)OC(C)(C)C)CC2)cc1 (stereo not drawn),i,/,/,/,i
CC(C)(C)N1CC(c2nc3ccccc3n2Cc2ccc(Cl)cc2)CC1=O (stereo not drawn),i,-0.1%,-25.7%,14.6%,14.6µM*
COc1ccc(S(=O)(=O)Nc2cc(-c3cn4ccc(C)cc4n3)ccc2C)cc1OC,i,/,/,/,i
Cc1cccc(Oc2nc3ccccn3c(=O)c2/C=C(\C#N)c2nc3ccccc3s2)c1C,?,/,/,/,i
O=C(Nc1ccccc1)Nc1cccc(C(F)(F)F)c1,i,-0.5%,-13.2%,-0.4%,i
CC(=O)c1c(C)[nH]c(C(=O)NC2CCCCC2)c1C,i,-4.8%[9.22 µM],?,-11.0%,i
COc1ccc(C(=O)Nc2ccccc2N2CCN(C(=O)C(C)C)CC2)cc1Cl,i,-0.3%,23.1µM*,2.7%,i
COc1ccc(C(=O)Nc2nnc(C3=COCCO3)o2)cc1,i,18.3%,4.1%,3.1%,i
C=CCNc1nnc(Cc2ccc(C(C)C)cc2)c(=O)[nH]1,14.6µM*,?,-20.5%,?,i
CCN(CC)C(=O)CN1C(=O)C2(OCC(C)(C)CO2)c2ccccc21,i,3.4%,13.4%,2.2%,16.4µM*
CCCCCCCCCCCCCC(=O)Nc1ccc(/C=C/c2ccnc3ccccc23)cc1,?,/,/,/,i
COc1ccccc1-n1cc(-c2ccc(C)cc2)[nH]c1=S,?,?,?,18.4µM*,23.1µM*
CCOc1ccccc1CN(Cc1ccco1)S(=O)(=O)c1ccc(-n2cnnn2)c(OC)c1,?,8.2µM*,?,?,?
CC(C)C(=O)Nc1nnc(S(=O)(=O)N(C)Cc2ccc(F)cc2)s1,i,/,/,/,i
COc1ccc(-c2cc(C(=O)Nc3ccc(C(N)=O)cc3)c3ccccc3n2)cc1OC,?,18.4µM*,?,?,i
Cc1ccc(NC2=C/C(=N/S(=O)(=O)c3cccs3)c3ccccc3C2=O)cc1C,i,-5.0%,?,?,i
Cc1cccc(N(Cc2cc3ccccc3[nH]c2=O)C(=O)c2cccc(Cl)c2)c1,i,/,/,/,i
Cc1cc(C)c2oc(-c3cccc(NC(=O)COc4ccc(Cl)cc4C)c3C)nc2c1,?,/,/,/,i
O=C(COc1ccc2c(c1)CCC2)N1CCN(c2ccccc2F)CC1,i,-5.2%,5.7%,-2.5%,0.0037µM*
Cc1cc2nc(-c3ccc(OCc4ccccc4)cc3)cc(C(F)(F)F)n2n1,i,/,/,/,i
Cc1nc2nc(-c3ccc(F)cc3)cn2nc1C,?,-6.3%,?,-6.7%,i
Cn1nc(-c2ccc(C(=O)Nc3ccc(F)cc3)cc2)c2ccccc2c1=O,i,0.4%,7.3µM*,16.1%,?
COc1ccc(NC(=O)CCCNC(=O)c2ccc(Cl)cc2)cc1S(=O)(=O)N1CCCCC1,i,-1.4%,/,-6.0%,i
SMILES,KB-3-1 cytotox,SW480 rerep,ELG1 DNA repair,MCF10A rerep,KB-V1 MDR tox
COc1ccccc1NC(=O)Nc1nnc(Cc2ccccc2F)s1,i,-18.5%,?,9.4%,i
Cn1c(=O)n(C)c2cc(NS(=O)(=O)c3ccc4c(c3)CCCC4)ccc21,18.4µM*,18.2%,60.6%,23.1µM*,9.2µM*
Cn1c(CSc2nc3ccccc3s2)n[nH]c1=S,i,-5.5%,?,-1.2%,i
CC1(C)CC2CC(C)(CN2S(=O)(=O)c2ccc(C(=O)Nc3ccc(Cl)c(S(=O)(=O)N4CCOCC4)c3)cc2)C1 (stereo not drawn),2.91µM*,15.3%,0.6%,-1.5%,2.91µM*
O=C(Nc1ccccc1O)c1cc(S(=O)(=O)N2CCOCC2)c(Cl)cc1Cl,i,?,?,?,2.91µM*
COc1ccc(-n2c(N)c(C(=O)Nc3c(C)n(C)n(-c4ccccc4)c3=O)c3nc4ccccc4nc32)cc1,i,-10.3%,?,11.4%,i
CCCN(C(=O)CCc1nc(-c2ccccc2F)no1)c1ccc(CC)cc1,i,/,/,/,?
Clc1ccc2c(c1)-c1ccccc1C1=NCCN12,10.3µM*,/,/,/,8.2µM*
COc1ccc(C(=O)/C=C/c2ccc(O)cc2)c2c1CC(O)C(C)(C)O2 (stereo not drawn),?,14.1%,23.1µM*,97.0%,?
C=C(C)CSc1nnc2[nH]c(=O)cc(N)n12,16.4µM*,-0.7%[9.22 µM],/,1.0%,18.4µM*
CN(C)c1ccc(/C=C(/C(=O)c2ccc(Cl)cc2Cl)n2cncn2)cc1,23.1µM*,18.4µM*,?,?,5.17µM*
c1ccc2c(c1)ncn2CCCCOc1ccc2c(c1)CCC2,?,?,?,20.6µM*,?
CCCN1Cc2cccc(C(=O)N3CCN(c4cc(Cl)ccc4C)CC3)c2C1=O,?,2.7%,20.6µM*,1.4%,i
Cc1ccc(OC(C)C(=O)N2CCc3ccccc32)c([N+](=O)[O-])n1 (stereo not drawn),i,/,/,/,i
Cc1nn(Cc2cccc(C(N)=O)c2)c(C)c1Br,i,-6.4%,-6.2%,1.0%,i
COc1cc(OC)cc(C(=O)NCCCCCCNC(=O)c2cc(OC)cc(OC)c2)c1,i,?,?,1.5%,18.4µM*
Cc1nc(CC(=O)c2c(C)cc(O)cc2O)cs1,20.6µM*,1.3%,?,-6.8%,20.6µM*
Cc1cccc(Cn2c(=O)n(-c3ccc(CC(=O)NCc4ccco4)cc3)c(=O)c3sccc32)c1,23.1µM*,?,?,?,?
COc1cc(Cl)c(C)cc1NC(=O)CC1CCCC1,i,-2.7%,6.7%,20.3%,i
CNc1cccc(-c2c(OC)cccc2OC)n1,i,/,/,/,i
Cc1cccc(Oc2cc([N+](=O)[O-])cc3c2C(=O)Nc2ccccc2O3)c1,?,3.9%,4.4%,?,2.59µM*
CCCC(=O)c1ccc(N2CCN(C(=O)c3ccc(Br)cc3)CC2)c(F)c1,i,0.1%,?,6.6%,i
CCOC(=O)c1c(NC(=O)COC(=O)c2ccccc2NC)sc(C(=O)N(C)C)c1C,i,16.5%,18.3µM*,11.3%,?
CCc1ccc(S(=O)(=O)Nc2ccc3c(c2)n(C)c(=O)c(=O)n3C)cc1,i,/,/,/,i

# Bioassay records from PubChem.
